PubChem BioAssay (NCI)
About 79,000 compounds went through this panel and 15% of them were active in at least one assay; those are over-represented in the sample as a whole. Values without a mark were called inactive. The source made the active and inactive calls. Rule as the data show it: active = growth inhibition above about 70%; inactive = the rest.

Assay: NCI Yeast Anticancer Drug Screen. Data for the mlh1 rad18 strain (AID 175)
Details: S. cerevisiae mlh1 rad18 strain growth inhibition, active compounds read high
Procedure: Growth inhibition of yeast strains with defined genetic alterations is measured as a screen for potential anti-cancer activity. Selected strains with alterations in DNA damage repair or cell cycle control were exposed to compounds and growth inhibition was measured relative to vehicle treated controls. The strain used in this assay is mlh1 rad18

[1] = at 5.0 µM (retest, dose inferred, filed as 0.5)
[2] = at 50.0 µM (retest, dose inferred, filed as 5.0)

Row | SMILES | growth inhibition [1] | growth inhibition [2] | growth inhibition (at 50.0 µM)
1 | Cn1ccnc1Oc1ccc(Cl)cc1 | -131% | 74% (active) | 89.2% (active)
2 | O=CC=C(c1ccccc1)c1ccccc1 | 16% | 90% (active) | 28.4%
3 | O=c1ssc2ncccc12 | 56% | 98% (active) | 96.7% (active)
4 | O=[N+]([O-])c1ccc(=S)[nH]c1 | 51% | 99% (active) | 93.1% (active)
5 | Fc1ccc(NC(=S)SCc2ccc3c(c2)OCO3)cc1F | 6% | 98% (active) | 90.5% (active)
6 | Oc1ccc2ccccc2c1C(c1ccc(Cl)cc1)c1c(O)ccc2ccccc12 | 99% (active) | 99% (active) | 54%
7 | COc1cc(C2SCC(=O)N2c2ccc(-c3ccc(-n4c(-c5ccccc5)nc5ccccc5c4=O)cc3)cc2)cc(OC)c1OC (configuration not stated) | 6% | 37% | 19.4%
8 | Cn1c2ccccc2c(=O)c2cc(NC(=O)CCCCC(=O)Nc3ccc4c(c3)c(=O)c3ccccc3n4C)ccc21 | 9% | 9% | 62.8%
9 | S=c1[nH]nc(Nc2ccc(Cl)cc2)s1 | -149% | 19% | 92.6% (active)
10 | N#CC(C(=O)Nc1ccccc1)C1=C(Cl)C(=O)c2ccccc2C1=O (configuration not stated) | 64% | 98% (active) | 91% (active)
11 | [O-][n+]1c2ccc(O)cc2nc2ccc(Cl)cc21 | -24% | 53% | 86.8% (active)
12 | O=[N+]([O-])c1cccc([N+](=O)[O-])c1S(=O)(=O)c1ccccc1 | 41% | 76% (active) | 87.9% (active)
13 | O=C(OCC=C1CCCC1)c1cc([N+](=O)[O-])cc([N+](=O)[O-])c1 | 7% | 94% (active) | 23.6%
14 | CCCCCCCCCCCCCCC(C(=O)[O-])[n+]1ccccc1 (configuration not stated) | -15% | 51% | 98% (active)
